Measurements as given in PubChem BioAssay AID1159580 (chemical genetic matrix, 2015).
“And” between values parts separate entries of the source, which are not always exact repeats. Identical values can stand only once. Hit rate of the full screen: of about 5,500 compounds, about 2,000 (36%) were called active. Another 18% or so got no clear call; they are omitted. Cut-off read from the data, not from the text of the source: active = normalized growth mostly below about 0.91 (no sharp cut-off); inconclusive = no clear call, values can overlap the other calls; inactive = mostly above about 0.92. The list shows a part of the results.

Assay: chemical genetic growth profiling, strain panel (AID 1159580);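 note: tested at 20 µM; growth read once vehicle control cultures reached saturation at 30 °C; 1 = growth at the plate median or of vehicle wells; lower values mean less growth of the strain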
Conditions: S. cerevisiae deletion strains, growth OD

Measured: normalized growth

COc1ccc2c(c1)O[C@H]1c3ccc(OC)cc3OC[C@@H]21
active: locus YDL192W, strain arf1, stronger effect = lower value 0.897 | locus YDR101C, strain arx1, stronger effect = lower value 0.911 | locus YDR318W, strain mcm21, stronger effect = lower value 0.87 | locus YDR502C, strain sam2, stronger effect = lower value 0.876 | locus YGL078C, strain dbp3, stronger effect = lower value 0.897 | locus YGL086W, strain mad1, stronger effect = lower value 0.882 | locus YGL248W, strain PDE1, stronger effect = lower value 0.863 | locus YGR135W, strain pre9, stronger effect = lower value 0.84 | locus YGR252W, strain gcn5, stronger effect = lower value 0.669 | locus YIR030C, strain dcg1, stronger effect = lower value 0.927
0.684 (active) and 0.982 (inactive): locus YJL095W, strain BCK1, stronger effect = lower value
inactive: locus YAL021C, strain ccr4, stronger effect = lower value 1.03 | locus YAL026C, strain drs2, stronger effect = lower value 1.02 | locus YAL030W, strain snc1, stronger effect = lower value 1.02 | locus YBL061C, strain skt5, stronger effect = lower value 1.02 | locus YBR009C, strain hhf1, stronger effect = lower value 1 | locus YBR021W, strain FUR4, stronger effect = lower value 0.961 | locus YBR023C, strain chs3, stronger effect = lower value 1.02 | locus YBR171W, strain sec66, stronger effect = lower value 1.03 | locus YBR229C, strain ROT2, stronger effect = lower value 0.975 | locus YBR231C, strain swc5, stronger effect = lower value 1.01 | locus YBR279W, strain paf1, stronger effect = lower value 1.02 | locus YCL011C, strain gbp2, stronger effect = lower value 1.02 | locus YCL016C, strain dcc1, stronger effect = lower value 1.03 | locus YCL029C, strain bik1, stronger effect = lower value 0.99 | locus YCL069W, strain vba3, stronger effect = lower value 1.03 | locus YCR088W, strain abp1, stronger effect = lower value 1.02 | locus YDL005C, strain med2, stronger effect = lower value 1.02 | locus YDL035C, strain GPR1, stronger effect = lower value 0.945 | locus YDL040C, strain nat1, stronger effect = lower value 1.01 | locus YDL074C, strain BRE1, stronger effect = lower value 0.911 | locus YDL101C, strain DUN1, stronger effect = lower value 0.984 | locus YDL185W, strain tfp1, stronger effect = lower value 0.98 | locus YDR001C, strain nth1, stronger effect = lower value 1.01 | locus YDR069C, strain doa4, stronger effect = lower value 1.01 | locus YDR137W, strain rgp1, stronger effect = lower value 1.06 | locus YDR150W, strain NUM1, stronger effect = lower value 0.986 | locus YDR159W, strain sac3, stronger effect = lower value 1.05 | locus YDR162C, strain NBP2, stronger effect = lower value 0.937 | locus YDR195W, strain ref2 0.976 | locus YDR297W, strain sur2, stronger effect = lower value 1.03 | locus YDR334W, strain swr1, stronger effect = lower value 1.02 | locus YDR335W, strain msn5, stronger effect = lower value 1.03 | locus YDR388W, stronger effect = lower value 0.956 | locus YDR392W, strain spt3, stronger effect = lower value 1.03 | locus YEL003W, strain gim4, stronger effect = lower value 1.02 | locus YEL037C, strain rad23, stronger effect = lower value 1.02 | locus YEL061C, strain CIN8 (second series), stronger effect = lower value 1.02 | locus YEL061C, strain CIN8, stronger effect = lower value 0.985 | locus YER015W, strain faa2, stronger effect = lower value 1.03 | locus YER016W, strain bim1, stronger effect = lower value 1.02 | locus YER110C, stronger effect = lower value 0.924 | locus YER111C, strain swi4, stronger effect = lower value 1.02 | locus YER155C, strain BEM2 (second series), stronger effect = lower value 1.04 | locus YER167W, strain BCK2, stronger effect = lower value 0.989 | locus YFR010W, strain ubp6, stronger effect = lower value 1.01 | locus YGL167C, strain pmr1, stronger effect = lower value 1.02 | locus YGL173C, strain kem1, stronger effect = lower value 1.02 | locus YGL227W, strain vid30, stronger effect = lower value 1.02 | locus YGL240W, strain doc1, stronger effect = lower value 1.03 | locus YGL253W, strain hxk2, stronger effect = lower value 1.02 | locus YGR078C, strain PAC10, stronger effect = lower value 0.928 | locus YHR013C, strain ard1, stronger effect = lower value 1.05 | locus YHR027C, strain rpn1, stronger effect = lower value 1.02 | locus YHR030C, strain SLT2, stronger effect = lower value 0.977 | locus YHR079C, strain IRE1 (second series), stronger effect = lower value 0.95 | locus YHR079C, strain IRE1, stronger effect = lower value 0.964 | locus YHR094C, strain hxt1, stronger effect = lower value 0.968 | locus YHR129C, strain ARP1, stronger effect = lower value 1 | locus YHR142W, strain chs7, stronger effect = lower value 1.02 | locus YHR200W, strain rpn10, stronger effect = lower value 0.944 | locus YIL066C, strain RNR3, stronger effect = lower value 0.977 | locus YIL073C, strain SPO22, stronger effect = lower value 0.961 | locus YIL125W, strain kgd1, stronger effect = lower value 0.973 | locus YJL092W, strain hpr5, stronger effect = lower value 1.02 | locus YJL095W, strain BCK1 (second series), stronger effect = lower value 1.01 | locus YJL115W, strain asf1, stronger effect = lower value 1.03 | locus YJL129C, strain trk1, stronger effect = lower value 1.05 | locus YJL134W, strain LCB3, stronger effect = lower value 0.992 | locus YJL154C, strain vps35, stronger effect = lower value 1.02 | locus YJL164C, strain tpk1, stronger effect = lower value 1.02 | locus YJL166W, strain qcr8, stronger effect = lower value 1.02 | locus YJL168C, strain set2, stronger effect = lower value 0.955 | locus YJL187C, strain SWE1 (second series), stronger effect = lower value 0.96 | locus YJL187C, strain SWE1, stronger effect = lower value 1.02 | locus YJR066W, strain TOR1, stronger effect = lower value 0.927
